# In paper PMC5540273 (PLoS ONE, 2017):
# Legend:
# [1] = test system: RPS6KA4(Kin.Dom.1-N-terminal)
# [2] = test system: T1, RSK1(Kin.Dom.2-C-terminal)
# T1 construct: gene RPS6KA1
# [3] = test system: T2, RSK2(Kin.Dom.2-C-terminal)
# T2 construct: gene RPS6KA3
# [4] = test system: T3, RSK4(Kin.Dom.1-N-terminal)
# T3 construct: gene RPS6KA6
# 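Note: kd values determined as follow-up on hits from a single-replicate KINOMEscan panel screen.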
structure (smiles),measurement,setting,value
Nc1ncnc2occ(-c3ccc4c(c3)CCN4C(=O)Cc3cc(F)ccc3F)c12 [GSK2645446],Kd,RIPK1,410 nM
c1ccc(-c2ccnc3[nH]ccc23)cc1 [SB-693578],Kd,ROCK2,530 nM
O=C1NC(=O)C(c2ccc(Cl)cc2)=C1Nc1cccc(Cl)c1 [SB-317651],Kd,[1],> 10 µM
Cc1nccc(-c2c(-c3ccc(F)cc3)ncn2CCCN2CCOCC2)n1.Cl [SB-282975],Kd,[1],> 10 µM
Cn1cnc2c(N)ncnc21 [SKF-97623],Kd,[2],> 10 µM
NS(=O)(=O)c1cccc(N/C=C2\C(=O)Nc3ccc(S(=O)(=O)Cc4c(Cl)cccc4Cl)cc32)c1 [GSK398099],Kd,[2],> 10 µM
COc1ccc(Nc2nccc(N3CCC(NC(=O)C(C)c4ccc(Cl)cc4)CC3)n2)cc1 (stereo not drawn) [GSK1379812],Kd,[3],> 10 µM
O=C(Nc1n[nH]c2nc(-c3cccs3)c(Br)cc12)C1CC1 [SB-735297],Kd,[4],3.8 µM
Cn1cncc1C(=O)NC1CCN(c2ccnc(Nc3ccc(F)cc3)n2)C1 (stereo not drawn) [GSK1379717],Kd,SRPK1,> 10 µM
